Experimental data reported in PubChem BioAssay.
Measured potencies and affinities stand elsewhere. Active and inactive are the calls of the source. Unless noted, how the calls were made is not given here.

target: Calcium-dependent protein kinase 1 (Plasmodium falciparum (isolate 3D7)) (UniProt P62344); assay: PfCDPK1 kinase inhibitors, biochemical, TCAMS library (AID 1159585; cut-off not given, nearly all actives have IC50 up to about 0.98 µM;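 further: inhibitors leave more ATP so luminescence rises with inhibition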); details: recombinant PfCDPK1, Kinase-Glo ATP depletion luminescence
Sequence (P62344 whole entry, looked up): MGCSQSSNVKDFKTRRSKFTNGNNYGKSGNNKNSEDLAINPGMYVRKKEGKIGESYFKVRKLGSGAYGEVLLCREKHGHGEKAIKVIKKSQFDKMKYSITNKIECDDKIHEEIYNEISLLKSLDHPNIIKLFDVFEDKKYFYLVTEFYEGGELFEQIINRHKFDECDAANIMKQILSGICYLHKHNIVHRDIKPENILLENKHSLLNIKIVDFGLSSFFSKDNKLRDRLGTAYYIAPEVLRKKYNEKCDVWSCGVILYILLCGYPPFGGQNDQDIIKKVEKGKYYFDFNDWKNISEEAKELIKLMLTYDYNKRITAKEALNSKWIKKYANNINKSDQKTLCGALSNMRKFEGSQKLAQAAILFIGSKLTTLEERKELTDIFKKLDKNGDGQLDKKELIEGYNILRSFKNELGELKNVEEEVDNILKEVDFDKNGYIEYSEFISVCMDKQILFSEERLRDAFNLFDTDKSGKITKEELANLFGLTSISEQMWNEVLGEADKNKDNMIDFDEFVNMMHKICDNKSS

outcome, inactive:
O=C(NCCCCCN1CCC(c2c[nH]c3ccccc23)CC1)c1ccc(Cl)c(Cl)c1
CCCCCCCn1c(=N)n(CC(O)c2ccc(Cl)c(Cl)c2)c2ccccc21 (stereo unspecified)
O=C(Nc1cccc(C(F)(F)F)c1)c1cccc2[nH]c(C(F)(F)F)nc12
Cc1cccc2[nH]c(-c3ccc(-c4ccc(NC(=O)c5cncn5C)cc4)s3)nc12
Nc1c(Cl)cc(C(O)CNCCCCCOCCc2ccc3ccccc3n2)cc1Cl (stereo unspecified)

target: Plasmodium falciparum protein kinase 6 (PK6, PF3D7_1337100) (UniProt Q8IDW1); assay: PfPK6 kinase inhibitors, biochemical, TCAMS library (AID 1159586); details: recombinant PfPK6, Kinase-Glo ATP depletion luminescence
Sequence (Q8IDW1 1-305): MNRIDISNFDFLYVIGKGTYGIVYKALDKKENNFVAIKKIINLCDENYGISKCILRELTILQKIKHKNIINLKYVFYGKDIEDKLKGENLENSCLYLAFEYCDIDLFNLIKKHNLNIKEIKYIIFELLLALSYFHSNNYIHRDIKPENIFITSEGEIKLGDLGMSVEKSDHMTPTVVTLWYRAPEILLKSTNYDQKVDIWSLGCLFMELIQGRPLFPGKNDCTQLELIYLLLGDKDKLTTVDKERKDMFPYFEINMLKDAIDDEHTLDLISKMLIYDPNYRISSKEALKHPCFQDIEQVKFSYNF

outcome, inactive:
COc1cc(OC)cc(C(=O)Nc2ccc(Nc3nc(C)cc(N(C)C)n3)cc2)c1
Cc1ccc(C=C2SC(=Nc3ccccc3)NC2=O)c(C)c1
CC(C)(C)c1nn(-c2ccccc2)c2[nH]c(=O)c(CNCc3ccc4c(c3)OCO4)cc12
Cc1[nH]nc2cc(Nc3nccc(Nc4ccc(Oc5ccccc5)cc4)n3)ccc12
Cc1cc(Nc2ccc(OCc3ccccc3Cl)cc2)c2cc(Cl)ccc2n1
O=C(NCCc1cccc(F)c1)c1cc(Br)cc(N2CCN(c3ccncc3)CC2)c1
COC(=O)/C=C/c1ccc(CCC(C)NCC(O)c2cccc(Cl)c2)cc1 (stereo unspecified)
O=[N+]([O-])c1ccc(C(O)CNCCc2ccccc2)cc1OCc1ccccc1 (stereo unspecified)
Cc1sc2nc(CSc3ccccc3)nc(N3CCN(CC(=O)NC4CC4)CC3)c2c1C
O=C(c1ccc(F)c2ccccc12)N1CCc2cc3nccc(N4CCN5CCC[C@H]5C4)c3cc21
Cc1[nH]c2ccccc2c1C(=O)C(C)Sc1n[nH]c(-c2ccccc2Br)n1 (stereo unspecified)
